Bioassay records from PubChem.
A selection: hits, their analogues and other compounds. The true share with any hit is near 3.4%.
MITF inh: blocks human microphthalmia-associated transcription factor. AID 1259374. inhibition, % at 2.6 µM. AlphaScreen MITF homodimerization, bead proximity signal. 650,000 tested, 0.91% active; in the data active = inhibition above about 50%;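 note: 0% = vehicle wells with protein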
GPR151 activ: human GPR151 activation. 650,000 tested, 1% active. activation, % at 11.2 µM. AID 1508602. PathHunter beta-arrestin GPR151 cells, luminescence; in the data active = activation above about 4.9%;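 note: 0% = median of compound wells and 100% = cells with positive control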
Target sequence (Q8TDV0 whole entry, looked up): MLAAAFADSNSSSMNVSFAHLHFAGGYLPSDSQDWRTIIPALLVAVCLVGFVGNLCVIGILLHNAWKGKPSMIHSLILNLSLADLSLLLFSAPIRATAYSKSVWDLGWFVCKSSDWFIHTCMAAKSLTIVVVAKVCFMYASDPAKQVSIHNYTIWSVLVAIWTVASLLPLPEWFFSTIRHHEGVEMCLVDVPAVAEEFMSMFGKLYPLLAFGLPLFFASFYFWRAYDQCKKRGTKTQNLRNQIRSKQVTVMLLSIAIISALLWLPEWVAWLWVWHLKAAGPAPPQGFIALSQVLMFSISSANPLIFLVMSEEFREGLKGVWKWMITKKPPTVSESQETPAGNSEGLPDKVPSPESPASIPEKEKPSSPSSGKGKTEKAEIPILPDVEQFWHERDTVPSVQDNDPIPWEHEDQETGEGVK
FBW7 act: human FBW7 E3 ligase activation, primary screen; 650,000 tested, 0.13% active; normalized activity (activation), % at 26.1 µM; AlphaScreen FBW7–phospho-cyclin E peptide binding, activator screen; in the data active = normalized activity above about 1.9%;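 note: purified mutant Fbw7 with reduced substrate affinity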
TEAD-YAP block: TEAD-YAP interaction inhibition. HEK-TIYL cells, TEAD-Gal4/YAP UAS-luciferase luminescence. inhibition, % at 9.12 µM. 640,000 tested, 1.4% active. AID 1259422; in the data active = inhibition above about 32%;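 note: 0% = median of test compound wells and 100% = reference inhibitor wells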
* hit, by the source's call; ! = a repeat was not active.

SMILES	MITF inh	GPR151 activ	FBW7 act	TEAD-YAP block
COC(=O)C1CCN(C(=O)/C=C/c2ccccc2Cl)CC1	10.9	1.5	0.3	-7.7
CCN(CC)c1ncnc2sc(C(=O)N3CCN(c4ccccc4F)CC3)c(C)c12	9.5	1.0	-0.2	5.7
Cc1cc(N2CCOCC2)nc2ccc(NC(=O)C3CC3)cc12	3.2	1.4	0.1	-40.8
Cn1nc(CC(=O)Nc2ccc(F)c(Cl)c2)c2ccccc2c1=O	19.1	-1.1	1.9*	29.7
Nc1c(C(=O)Nc2ccc(F)cc2)sc2nc(-c3ccc4c(c3)OCO4)ccc12	-14.9	0.4	0.3	-12.6
O=C(c1ccccc1F)N1CCN(Cc2ccccc2)CC1	3.2	-1.4	0.1	8.0
COc1ccc(C(=O)CSc2nc(-c3cccnc3)cc(C)c2C#N)cc1	1.5	1.0	-0.2	-7.1
CCOc1ccc(Nc2nc(-c3c(C)nc4cc(C)ccn34)cs2)cc1	0.3	1.7	-0.2	67.5*
Nc1cc2c(cc1[N+](=O)[O-])OCCO2	-12.4	-0.2	-0.1	-2.8
CCOc1ccc(NS(=O)(=O)c2cc3c4c(c2)CC(=O)N4CCC3)cc1	11.4	-1.5	0.0	10.8
CCCCCC(=O)Oc1ccc(-c2cnc3ccccc3n2)cc1	15.1	-0.9	0.8	6.6
NC(=O)c1ccccc1Nc1cc(NC(=O)Cc2ccc3ccccc3c2)ncc1C(F)(F)F	1.6	-2.2	0.1	93.3*
C[C@]12CCCCC1CCC1C2CC[C@]2(C)C(N)CCC12 (some centres not stated)	-2.0	2.4	0.0	-9.9
CCc1ccccc1NC1C=CS(=O)(=O)C1 (configuration not stated)	14.1	0.7	0.2	33.7*
Cc1ccc2sc(-c3ccc(NC4=CC(=O)CC(C)(C)C4)cc3)nc2c1	-8.7	-0.3	-0.1	52.7*
CC(=O)Nc1nc(-c2ccc(C)cc2C)cs1	4.3	-0.5	-0.1	-14.5
COc1cc(NS(=O)(=O)c2ccc3c(c2)Cc2ccccc2-3)cc(OC)c1OC	9.1	4.9	-0.1	41.7*
CC1(C)O[C@]2(CCC3C4CC[C@H]5CCCC[C@]5(C)C4CC[C@@]32C)CN1C(=O)CSC1=NCCN1 (some centres not stated)	1.8	1.6	-0.1	32.7*
Cc1ccc(OCC(=O)Oc2cccc(NC(=O)c3ccccc3Cl)c2)cc1C	3.1	0.1	0.0	61.0*
c1cc(-c2ccc3nc(-c4ccncc4)[nH]c3c2)ccn1	-5.5	0.4	-0.4	-43.3
Cc1ccccc1C(OCCN(C)C)c1ccccc1 (configuration not stated)	-14.2	-2.0	1.9*!	6.3
COc1ccc(O)c(C(=O)c2cnc3c(c2)c(=O)n(C)c(=O)n3C)c1	5.1	0.0	0.1	2.0
Cn1c(SCC2CCCO2)nnc1-c1ccccc1O (configuration not stated)	10.3	0.2	0.4	61.1*
Nc1c(C(=O)NC2CC2)sc2nc(-c3ccc4c(c3)OCO4)ccc12	7.3	-0.5	0.1	42.1*
N#CSCCCOc1ccc2ccccc2c1	3.8	1.2	0.6	47.4*
SMILES	MITF inh	GPR151 activ	FBW7 act	TEAD-YAP block
CCOc1ccc(C2C(C(=O)OC)=CN(C3CCCC3)C=C2C(=O)OC)cc1Cl	-4.3	4.0	0.1	-5.3
COc1cc(C2C(C#N)=C(N)N(c3ccc(C)cc3)C3=C2C(=O)CC(C)(C)C3)cc(OC)c1OC (configuration not stated)	-3.5	-0.2	0.0	54.1*
COc1ccc(-c2cc(C(F)(F)F)n3nc(C(=O)N4CCN(C)CC4)c(Cl)c3n2)cc1OC	-8.1	-0.3	-0.3	-12.1
COc1cc(/C=C2\N=C(c3ccccc3)NNC2=O)cc(OC)c1OC	-1.9	-0.3	0.0	49.1*
CCCC/C=C/c1cnc(N)c(N2CCOCC2)n1	-8.1	-0.2	-0.1	10.3
CCOC(=O)c1c(N2C(=O)CCC2=O)sc2c1CCC(C)C2 (configuration not stated)	9.5	1.2	-0.1	4.2
COc1ccc(C(NC(C)=O)c2ccc3cccnc3c2O)cc1OC (configuration not stated)	65.8*	-0.3	-0.6	83.3*
COc1cc(Nc2nc(Nc3nc4ccccc4n3C)nc3c2ncn3-c2ccccc2)cc(OC)c1OC	-9.5	1.7	0.1	42.4*
Cc1cc(C)c(C(=O)N2CCOc3ccc(C(O)c4ccccn4)cc3C2)[nH]1 (configuration not stated)	2.5	-1.3	0.0	-2.4
Cc1ccc2oc(-c3ccc(Cl)c(NC(=O)Cc4ccccc4)c3)nc2c1	5.1	-1.5	0.3	3.8
c1ccc(CCCN2CCN(C3CCN(Cc4ccccc4)CC3)CC2)cc1	-4.6	-0.2	0.1	-8.2
Cc1ccc(C(=O)Nc2ccc(S(=O)(=O)NCc3ccccc3)cc2)cc1	-14.5	-1.0	0.4	32.1*
COc1cccc(Nc2nc(N3CCN(c4cccc(Cl)c4)CC3)nc3c2cnn3C)c1	9.7	1.1	-0.1	0.6
O=C1CC(NCCCCO)C(=O)N1c1ccc(Br)cc1 (configuration not stated)	0.1	0.2	-0.1	10.7
CN(C)c1ccc(/C=C/c2ccc(-c3ccccc3)cc2)cc1	-7.3	0.0	-0.1	-13.3
Cc1ccc(NC(=O)c2ccccc2S(C)(=O)=O)cc1	1.0	-0.6	-0.1	6.6
COc1ccc(NC(=O)c2ccc(C)cc2Cl)cc1	48.1	-5.2	0.0	73.0*
CC(C)(C)c1ccc2c(c1)NC(=O)CO2	-13.7	-0.4	-0.2	35.4*
Cc1ccc(/C=C(/C#N)c2ccc3c(c2)OCO3)cc1[N+](=O)[O-]	4.9	-0.8	-0.2	-1.9
COc1ccc(Nc2nc(-c3cc(OC)c(OC)c(OC)c3)nc3ccccc23)cc1OC	-2.8	0.8	0.2	26.9
CCN(CC(=O)N1CCN(c2cccc(Cl)c2)CC1)S(=O)(=O)c1ccc(C)cc1	-8.2	-1.6	0.1	2.3
COc1ccccc1CN1CCNC(=O)C1CC(=O)NCc1ccc(F)cc1 (configuration not stated)	11.6	0.4	-0.1	16.8
c1ccc(Nc2nc(Nc3ccncn3)nc3c2ncn3-c2ccsc2)cc1	0.7	3.0	0.1	-60.7
COc1ccc(OC)c(NS(=O)(=O)c2ccc3[nH]c4c(c3c2)CCCC4)c1	-2.1	2.0	-0.1	35.4*
COc1cc(C)ccc1OCCCOc1ccccc1C(=O)O	-11.3	-0.6	0.8	37.1*
SMILES	MITF inh	GPR151 activ	FBW7 act	TEAD-YAP block
O=C(c1ccc(F)cc1Cl)N1CCC(Oc2nc3c(F)cccc3s2)CC1	24.4	-0.4	1.4	12.3
Cc1ccc(NC(=O)Cc2nn(C)c(=O)c3ccccc23)cc1	-10.9	3.4	-0.1	42.4*
CNC(=O)c1cc(F)ccc1Nc1cc(Nc2ccc3c(c2)NC(=O)C3)ncc1C(F)(F)F	7.3	0.3	-0.2	39.0*
COc1cccc(-c2nc(C3CCCN3C(=O)CC(C)CC(=O)O)n3ccccc23)c1 (configuration not stated)	-10.6	0.1	-0.5	-5.8
O=C(N/N=C/c1ccc(/C=N/NC(=O)c2ccccc2O)cc1)c1ccccc1O	15.6	0.2	0.1	59.0*
CNC(=O)c1cc(F)ccc1Nc1cc(Nc2ccc3c(c2)CC(=O)N3)ncc1C(F)(F)F	4.1	-1.8	-0.1	1.4
CC(C)C(C(=O)O)N1C(=O)c2cccc3cccc(c23)C1=O (configuration not stated)	4.2	-1.3	0.4	-4.1
COc1cc(C2Nc3ccccc3NC3=C2C(=O)CC(c2ccccc2Cl)C3)cc(Br)c1O (configuration not stated)	4.5	0.2	0.4	43.5*
